# From PubChem BioAssay (NCI)
# Compounds without any hit were thinned out: in the full panel of roughly 83,000, 20% have a hit.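 Interpretation: 100, growth as untreated; towards 0, rising growth inhibition; 0, no net growth; 0 to -100, cell death. Compounds scoring below 10 were considered active.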 A number with no mark means an inactive call. The source made the active and inactive calls.
# Experiments:
# Test in all cases: NCI-60 one-dose screen, 48 h (100 = growth as untreated, 0 = no growth, -100 = all killed)
# Conditions in all cases: 10 µM unless noted
# SK-MEL-2 melanoma = tested on: SK-MEL-2 melanoma
# EKVX NSCLC = tested on: EKVX NSCLC
# SN12C renal = tested on: SN12C renal
# UO-31 renal = tested on: UO-31 renal
# TK-10 renal = tested on: TK-10 renal
# ACHN renal = tested on: ACHN renal
# CAKI-1 renal = tested on: CAKI-1 renal
# A498 renal = tested on: A498 renal
# CCRF-CEM leukemia = tested on: CCRF-CEM leukemia
# MOLT-4 leukemia = tested on: MOLT-4 leukemia
# SR leukemia = tested on: SR leukemia
# RPMI-8226 leukemia = tested on: RPMI-8226 leukemia
# OVCAR-8 ovarian = tested on: OVCAR-8 ovarian
# OVCAR-5 ovarian = tested on: OVCAR-5 ovarian
# OVCAR-4 ovarian = tested on: OVCAR-4 ovarian
# SK-OV-3 ovarian = tested on: SK-OV-3 ovarian
# IGROV1 ovarian = tested on: IGROV1 ovarian
# OVCAR-3 ovarian = tested on: OVCAR-3 ovarian
# HS 578T breast = tested on: HS 578T breast
# NCI/ADR-RES ovarian = tested on: NCI/ADR-RES ovarian
SMILES,growth (SK-MEL-2 melanoma),growth (EKVX NSCLC),growth (SN12C renal),growth (UO-31 renal),growth (TK-10 renal),growth (ACHN renal),growth (CAKI-1 renal),growth (A498 renal),growth (CCRF-CEM leukemia),growth (MOLT-4 leukemia),growth (SR leukemia),growth (RPMI-8226 leukemia),growth (OVCAR-8 ovarian),growth (OVCAR-5 ovarian),growth (OVCAR-4 ovarian),growth (SK-OV-3 ovarian),growth (IGROV1 ovarian),growth (OVCAR-3 ovarian),growth (HS 578T breast),growth (NCI/ADR-RES ovarian)
CCOC(=O)c1c(C)nc2ccccc2c1/C=C/c1ccc(OC)cc1,64.3%,54.9%,79.8%,52.3%,85.8%,58.8%,56.8%,77.9%,56.4%,26.1%,56.6%,41.8%,57.6%,89.1%,54.6%,76.1%,66%,73.9%,81.6%,31.2%
C#CC#CC#CC#CC#CC#CC#CC#CCC1OCC(COC(=O)O[C@@H](C(=O)O[C@H]2C[C@@]3(O)[C@@H](OC(=O)c4ccccc4)[C@@H]4[C@]5(OC(C)=O)CO[C@@H]5C[C@H](O)[C@@]4(C)C(=O)[C@H](OC(C)=O)C(=C2C)C3(C)C)[C@@H](NC(=O)c2ccccc2)c2ccccc2)O1 (stereo not given in full),30.9%,45.5%,21.4%,81.7%,48%,45.4%,49.6%,-8.03% (active),12.1%,20.7%,12.4%,7.03% (active),14.8%,18.8%,59.5%,41.9%,22.2%,4.93% (active),-4.44% (active),93.5%
COc1cc(Nc2c3ccc(Cl)cc3nc3ccc(OC)cc23)c2ncccc2c1,78.6%,39.2%,52.5%,26.9%,44.7%,31.2%,32.2%,62.4%,26.9%,39.3%,19.8%,55.5%,46.1%,70.2%,20.3%,52.5%,32.2%,33.9%,65.1%,53.9%
O=C(N/N=C/c1ccc(O)cc1O)c1ccc(Nc2ccnc(C(F)(F)F)c2)cc1,73.3%,41.4%,38.5%,46.1%,63.3%,37.9%,34.9%,74.7%,29.1%,73.7%,91.8%,59.2%,48.2%,53.2%,38.6%,38.9%,77.1%,61.6%,86.4%,64.2%
CCn1cc(C2=C(c3cn(C)c4ncccc34)C(=O)NC2=O)c2cccnc21,84.8%,54.6%,68.5%,50%,69.4%,74.7%,61.6%,-2.35% (active),65.8%,81.9%,59.4%,85.2%,82.5%,102%,69.3%,41.6%,64.5%,64.7%,32%,78.2%
C=CC1(C)C(O[Si](C)(C)C(C)(C)C)CC2C3OC(=O)NC31c1cccc3c1[C@H](C(=O)N3C)C2(C)C (stereo not given in full),66.9%,44.2%,50.2%,49.5%,71.3%,59.6%,53.3%,62.6%,47.1%,26%,24.4%,7.41% (active),55.1%,75.8%,55.1%,86.6%,80.9%,52.7%,79.2%,60.5%
COC(=O)/C(CCC=C(C)C)=C1\[C@@H](OC(C)=O)C[C@@]2(C)[C@H]1CC(=O)[C@H]1[C@@]3(C)CCC(N4CCCC4)[C@@H](C)[C@@H]3CC[C@@]12C (stereo not given in full),105%,91.9%,89%,70.2%,102%,104%,106%,105%,78.2%,9.72% (active),56.3%,85.5%,95.7%,96.9%,97.5%,108%,102%,99.1%,89.1%,99.3%
Nc1c(C(=O)Nc2cccc3ncccc23)sc2nc3c(cc12)C(=O)CCC3,36.3%,58.6%,60.8%,58.3%,76.8%,52%,58.8%,4.53% (active),30.5%,66.6%,41.4%,59.6%,78.9%,69.8%,71.1%,21.3%,59%,37.4%,5.47% (active),72.8%
O=C1NC(=C(Cl)Cl)/C(=N/S(=O)(=O)NCCc2c[nH]c3ccccc23)N1,46.2%,101%,35.2%,71.6%,109%,88.4%,83.7%,71.5%,7.47% (active),18%,53.3%,14.8%,92.9%,48.3%,58.6%,62.2%,98.7%,-25.8% (active),27.3%,67.9%
COc1cc2c(/C=C3\C(=O)Nc4ccccc43)c(C(=O)O)[nH]c2cc1C,101%,89.2%,99.7%,55%,134%,90.5%,94.8%,136%,88.7%,84%,91.3%,87%,103%,59.1%,95.3%,129%,-10% (active),108%,137%,84.1%
Cc1nc2ccccc2c(/C=C/c2ccc(C(F)(F)F)cc2)c1C(=O)/C=C/c1ccccc1,-43.6% (active),8.76% (active),-25.9% (active),-96.1% (active),7.75% (active),-54.6% (active),0.887% (active),-31.4% (active),5.84% (active),4.86% (active),8.57% (active),-17.8% (active),-13% (active),-75.7% (active),-1.62% (active),48.2%,-37.3% (active),-62.7% (active),-0.739% (active),-33.8% (active)
COc1ccc(C(c2cc(OC)c(OC)c(OC)c2)N2CCCC2)cc1 (stereo not given),55.7%,87.8%,108%,75.1%,88.3%,103%,77.5%,31.2%,71.2%,78.1%,23.9%,97.4%,95.6%,92.6%,101%,77.5%,82.9%,66.6%,80.4%,69.4%
Cc1nn(-c2ccccc2)c(/N=C/N(C)C)c1/C=C/C(=O)c1ccc(Cl)cc1,99.4%,77.4%,82.5%,78.1%,104%,102%,50.4%,92.6%,66.6%,60.9%,23.4%,6.91% (active),101%,81.7%,98.3%,111%,81.2%,103%,92.2%,86.9%
CS(=O)(=O)Cc1cnc(C2OCCO2)s1,122%,99%,114%,92%,93.8%,96.8%,97.7%,116%,138%,140%,123%,109%,104%,106%,100%,139%,97.5%,96.3%,106%,103%
CC(C)CSc1oc(-c2ccccc2)nc1S(=O)(=O)c1ccccc1,95.9%,88.8%,95%,75.7%,65.6%,89.9%,76.7%,84.9%,86.9%,76.1%,91.7%,85.9%,94.7%,110%,86.6%,87%,94.5%,97.2%,96.6%,82.2%
CN1CCN(c2ccc3c(c2)nc(NNC(=O)c2cnccn2)c2cccn23)CC1,64.8%,30.1%,27.6%,3.3% (active),44.8%,8.28% (active),22.5%,31.4%,11.4%,13.9%,15%,45.3%,20.9%,49.3%,25%,32.5%,15.6%,13.9%,75.4%,16.9%
COc1cc2cc(Oc3ccc(NC(=O)Nc4ccccc4)cc3)c(C)nc2cc1OCCN1CCCCC1,100%,99.8%,89.9%,64.3%,108%,84.4%,96.1%,55.4%,-20.9% (active),-22.2% (active),-25.9% (active),44.3%,46.5%,119%,83.1%,110%,92.3%,101%,70.4%,90.5%
CCOC(=O)CSc1nc2sc3c(c2c(=O)n1-c1ccc([N+](=O)[O-])cc1)CCCCC3,90.9%,82.8%,84.3%,71.4%,84.7%,52.8%,51.2%,85.3%,89%,97%,76.7%,91.6%,58.4%,72.2%,31%,68.3%,68.7%,51.8%,39.7%,84.3%
O=C(Nc1ncc(Cc2ccccc2Cl)s1)c1cccs1,69.4%,77.7%,82.5%,70.8%,88%,73.2%,41.8%,67.1%,66.2%,61.7%,20.4%,73.5%,85.7%,87.9%,74.4%,81.7%,72.3%,79.2%,74.4%,53.7%
CCCCN1C(=O)/C(=c2\sc3n(c2=O)NC2C(N=3)N(CC)C(=O)N2CC)c2ccccc21 (stereo not given),59.1%,67.9%,50.5%,40.1%,83.8%,48.4%,30.3%,42.3%,26.1%,43.6%,24.5%,60.2%,36.2%,48.4%,50.8%,77.2%,47%,0.018% (active),40.2%,20.5%
O=C(Nc1ccccc1)c1sc(-c2ccccc2)cc1O,105%,86.7%,105%,86.5%,118%,93.1%,90.6%,94.6%,96.7%,95.2%,70.4%,74.4%,119%,94.2%,90.9%,106%,92.5%,84.1%,92%,93.4%
O=c1[nH]cnc2c1C(c1ccc(Br)cc1)c1sc3c(F)cccc3c1O2 (stereo not given),110%,90.9%,98.3%,76%,107%,95.1%,82.1%,104%,-50.7% (active),37%,54.7%,60.4%,95.3%,90.7%,94.9%,117%,84.4%,107%,85.2%,100%
O=C(Nc1cccc(NC(=O)C2CCCCC2)c1)c1ccccn1,100%,92%,102%,88.7%,112%,103%,94.9%,96.1%,106%,91.3%,88.9%,105%,104%,105%,101%,102%,98.7%,104%,111%,93.8%
COc1ccc(C/C(C)=C(/c2ccc(OCCN3CCCCCC3)cc2)c2ccc(OC(=O)NCc3ccccc3)cc2)cc1,94.9%,87.6%,71.3%,62.7%,87.8%,101%,92.8%,97.3%,58%,41.2%,-43.2% (active),52.8%,92.4%,91.5%,76%,95.3%,93%,75.1%,75%,86.8%
COc1ccc(-c2oc(=O)ccc2-c2cc(OC)c(OC)c(OC)c2)cc1O,39.9%,49.5%,36.8%,21.9%,61.6%,56%,-11.6% (active),-1.78% (active),4.14% (active),20.5%,8.87% (active),14.6%,23.1%,35.7%,47.6%,28.3%,29.8%,-59.3% (active),-7.79% (active),29.1%
CC1O[C@@H]2C[C@@](O)([C@H]1O)n1c3ccccc3c3c4c(c5c6ccccc6n2c5c31)C(=O)NC4=O (stereo not given in full),75.4%,68.7%,55.1%,24.8%,79.6%,19.3%,28%,42.4%,27.9%,10.5%,32%,55.3%,63.3%,72.8%,66.8%,48.4%,67.6%,55.4%,82.6%,80.7%
O=C1Nc2ccccc2C2c3cccn3-c3ccccc3N12 (stereo not given),52%,81.8%,90.3%,70.4%,73.1%,94.8%,80.8%,73.9%,80.9%,77.5%,49.5%,82.6%,86.9%,96.6%,84.2%,84.6%,74.1%,74.1%,78.3%,42.7%
CC/C=C\C/C=C/C=C1/C(=O)C=C[C@@H]1C/C=C\CCCC(=O)OC,92.6%,99.4%,-8.45% (active),28.2%,31.6%,14.1%,29.7%,109%,1.18% (active),5.5% (active),5.21% (active),1.81% (active),13.2%,63.8%,85.4%,110%,65.4%,11.1%,11.9%,73.5%
COC(=O)c1c2c(n3ccc(C)cc13)C(=O)c1ccccc1C2=O,71.6%,76.3%,75.9%,41%,85.8%,56.3%,59.2%,78.3%,46.8%,51.4%,45.9%,61.1%,60.2%,116%,81.7%,103%,64.5%,67.6%,77.7%,72.8%
COc1ccc(-c2cn(-c3ccc(Cl)cc3)c(SCC(=O)c3ccc([N+](=O)[O-])cc3)n2)cc1,73.6%,95%,78.3%,82.5%,55.9%,81.5%,76.1%,85.2%,93.8%,83.5%,90.1%,97.2%,51.8%,90.5%,38.7%,85.2%,83%,106%,41%,79.5%
